# From the supplement of paper PMC6555819
# Tested on: RARg homodimer (NR concentration 270 nM)
# Test: PBM binding z-score (relative to random genomic background probes); higher = stronger binding; sequences stand for … in GC…GCGATTGACAGCGTAGAATGAAGG
# Outline: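 Random background probes are the reference for binding z-scores. These scores derive from regression-normalized fluorescence on custom Agilent 4×180K protein-binding microarrays incubated 1 h with ligand-free nuclear receptor dimers. Binding was detected with antibodies against each partner (one per run).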
row,Sequence,PBM binding z-score
1,CCTACAGGGTCAGCTAGGCCAGAGTAGGGACGGC,4.38
2,GTATCAAGGTGAATAGGTCGTTGATGAGTAGGCG,1.78
3,TATACAGGGTCAAAGGCCGGAGTACGAATGTCGA,4.9
4,CCTCGGAGGACAGAACGTCAGAGCTGTCCGCTTT,-0.0228
5,ATCTCTAGGTAAGACCCAGTTCAGTGAAGAACGC,0.0331
6,ACTTACGGGTCAACGAGGGTATAGCACGCGTATA,4.88
7,TAGCGTAGGTCAGATCGGGCCAGTATACGCTATA,3.72
8,GCTTACGGGTAAAAGGTTATAGCATGAATAGAAT,1.35
9,TCTATTAGTTGACGGGCAACCGACGAGTCCGTTT,-0.0135
10,CCCAGCAGGCCAGGGTCACTCAAGCATTTCGCTT,2.79
11,CGTCCCAGGTCAGAGAGGTCAGTGAATGCCGAGT,5.73
12,ACTAGCAAGCCAAGGGTCACTCAAGATTAGTCCG,3.58
13,CAGACTGGGGCATAAGGTTACCATAAGCCAGCCC,1.41
14,AGAACGAGGGCTATGAGTTGATAGCACGGGTGGC,-0.0854
15,GCTTGTAGATCAAGGTTAAGATAGACTAAGCTAA,0.411
16,CCTAGCAGGCCAGGGTCACTCAAGCATTTCGCTT,2.84
17,ATCTCTAGGCAAAAGTTCAGTGAATCCCGAGGAT,1.69
18,ATCTCTAGGTAAAGATAGTTCAGAGAATGCAAAT,0.767
19,CAAACTAGGTCACGGAAGGTCAAAGTCGAATGAC,7.4
20,ATATGTAGGTTACGGGTCATTCAGGTTGGTTCGC,2.58
21,ATCTCTAGCTAACAAGTTCAGTGAAAGAGAGGAC,0.987
22,ACAGACAGGTGAGTTAAGGTAACTCAGCTGGACG,0.59
